Screening data as filed in PubChem.
HTT cytoprotect = cytoprotection in Huntington HTT-Q103 PC12 cell model; PC12 HTT-Q103 induced, cytoprotection, ATP luminescence, 40 h; Potency, µM (doses to about 56.4 µM), usual class: activators; 0.14% of 230,000 active; further: nearly all actives have a fitted effect of over 45% in size
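Huntington model: PC12 line, ecdysone-inducible HTTQ103 exon1–GFP, tebufenozide 100 nM. Test articles in a dose series. Endpoint luminescence from cellular ATP.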
Tau FP inhib = inhibitors of human tau fibril formation; P10636; K18 P301L tau heparin fibrillization, Alexa594 FP, 6 h; Potency, µM (series often up to 57.7 µM), actives largely listed as inhibitors; 0.39% of 280,000 active; AID 1468; further: nearly all actives have a fitted effect of over 55% in size
Target sequence (P10636 561-689 P618L limits assumed): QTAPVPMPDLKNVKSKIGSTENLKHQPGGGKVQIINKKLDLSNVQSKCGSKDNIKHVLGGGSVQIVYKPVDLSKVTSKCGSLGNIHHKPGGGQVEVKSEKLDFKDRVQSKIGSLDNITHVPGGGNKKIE
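Quantitative HTS format: compounds meet 15 uM recombinant K18 P301L tau and Alexa 594-tau tracer in 100 mM sodium acetate pH 7; 20 uM heparin triggers fibrillization at 37 C over 6 hr; FP gives the signal.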
Tau ThT inhib = inhibitors of human tau fibril formation, thioflavin T binding; Potency, µM (highest dose often 57.4 µM), usual class: inhibitors; 2.1% of 270,000 active; recombinant tau K18 P301L, heparin-induced fibrillization, ThT fluorescence; further: nearly all actives have a fitted effect of over 55% in size
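Using a mix of unlabeled (15 uM) and Alexa 594-labeled (0.24 uM) tau K18 P301L, heparin-triggered fibrillization over 6 hr at 37 C was scored by ThT fluorescence.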
Tau fluor cs = counter-screen for tau fibril formation inhibitors; tau K18 P301L Alexa594 fluorescence, heparin fibrillization; Potency, µM (series often up to 57.7 µM); 0.93% of 280,000 active; further: nearly all actives have a fitted effect of over 55% in size
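Human tau K18 P301L (15 uM unlabeled, 0.24 uM Alexa 594-labeled) in 100 mM sodium acetate pH 7 with 20 uM heparin, 6 hr at 37 C. ThT 30 uM added, 1 hr ambient; Alexa 594 FP and total fluorescence read at 555/632 nm.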
HttQ103 aggreg = mutant huntingtin aggregation inhibition; PC12 HttQ103-GFP aggregates, Acumen cytometry, 40 h; Potency, µM (highest dose often 46.1 µM), usual class: inhibitors; 1.1% of 220,000 active; AID 1688; further: nearly all actives have a fitted effect of over 60% in size
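Steps: seed 1500 PC12 HTTQ103-GFP cells/well; add tebufenozide, 100 nM final; add compound titration; add ATPLite reagent; quantify GFP aggregates by laser scanning cytometry.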
Numbers stand for hits; . = inactive; ? = inconclusive; / = no result given; [ ] = another dose, or the depositor's remark. This is a sample that favours compounds with a hit; in the whole collection about 3.7% have one here. The call rests on the fitted dose curve; in most records, active means well fitted curve in the direction sought with a large enough effect; inconclusive means small, poorly fitted or top-dose-only effect, or another doubt; inactive means no such curve, though single readings can be large; an effect the other way counts as inactive or inconclusive.

SMILES | HTT cytoprotect | Tau FP inhib | Tau ThT inhib | Tau fluor cs | HttQ103 aggreg
O=C(CC(=O)c1cc(Cl)ccc1O)c1ccccc1 | .[10 µM] | . | ? | . | 11µM
Cc1cc(C2(c3cc(C)c(O)cc3C)OS(=O)(=O)c3ccccc32)c(C)cc1O | . | / | / | / | /
COc1ccc(NC(=O)Nc2ccccc2OCc2cc(=O)n3ccccc3n2)c(OC)c1 | / | . | ? | ? | /
O=C1C(C2=C(O)c3ccccc3C2=O)=Nc2ccccc21 | . | ? | 7.1µM | ? | .
CCCCN(c1ccccc1)c1ncnc(N)c1[N+](=O)[O-] | . | . | . | . | 7.08µM
CCOc1ccc(N=C(C)C2=C(O)c3ccccc3C2=O)cc1 | .[10 µM] | . | / | ? | .[9.22 µM]
COc1ccc(OCc2nnc(NC(=O)Nc3ccc(F)cc3)s2)cc1 | .[10 µM] | 10µM | . | . | .[9.22 µM]
CN(C)c1ccc(NC(=O)Cn2c(=O)n(Cc3ccccc3)c(=O)c3ccccc32)cc1 | . | . | ? | 18µM[quencher] | .
COc1ccccc1CNc1ccnc(-c2ccc(N(C)C)cc2)n1 | . | / | / | / | /
O=C(NCC(c1ccc2c(c1)OCO2)N1CCN(c2ccccc2F)CC1)c1ccccc1F (stereo not given) | / | . | . | . | /
Cc1ccc(C(=O)NC(=S)Nc2c(C)ccc3nsnc23)cc1 | .[10 µM] | . | . | . | .
O=C(Nc1nnc(C(F)(F)F)s1)c1ccc(Br)s1 | / | . | . | . | 5.62µM
Cc1nc2c3cc(F)ccc3n(Cc3ccc(F)cc3)c2s1 | .[10 µM] | . | . | . | .
O=C(NNC(=S)NC1CCCCC1)c1ccccc1O | . | . | . | . | 10µM
Cc1cc(-c2nn(-c3ccccc3F)cc2CN2CCCC(CO)C2)c(C)s1 (stereo not given) | .[10 µM] | . | 7.9µM | . | .[9.22 µM]
N=C1/C(=C\c2ccc(SCc3ccccc3)o2)C(=O)N=C2SC=NN12 | . | ? | 8.9µM | . | .
C[C@H](Oc1ccc(Oc2cnc3ccc(Cl)cc3n2)cc1)C(=O)O | .[10 µM] | / | / | / | /
O=c1cnc2cncnc2n1Cc1ccc(F)cc1 | . | / | / | / | /
O=C1C(Nc2cccc(O)c2)=C(N2CCCCC2)C(=O)c2ccccc21 | . | ? | 14µM | 18µM[quencher] | ?
Cc1cccc(NC(=O)c2oc3c(c2C)C(=O)CC(C)(C)C3)n1 | .[0.074 µM] | . | . | . | 22µM
Nc1cc2nc[nH]c2cc1N | . | ? | 22µM | ? | .
O=C1NC(c2cccs2)Nc2sc3c(c21)CCCC3 (stereo not given) | .[10 µM] | ? | 2.51µM | ? | .
O=c1oc2ccccc2c(O)c1/C=N/c1nc(-c2ccc(O)c(O)c2)cs1 | .[10 µM] | / | / | / | /
O=C(CCS(=O)(=O)c1cc(Br)cc2c1N(C(=O)C1CC1)CC2)NCc1ccc(Cl)cc1 | / | . | . | . | /
CN(C)CCCNc1cc(O)c2c(c1O)C(=O)c1ccccc1C2=O | .[10 µM] | / | / | / | /
SMILES | HTT cytoprotect | Tau FP inhib | Tau ThT inhib | Tau fluor cs | HttQ103 aggreg
COc1ccc(Cl)cc1NC(=O)CCn1nc(C)cc1C | / | . | . | . | /
CCc1ccc2[nH]c(=O)c(CN(Cc3nnnn3C3CCCC3)C3CCCCC3)cc2c1 | . | . | ? | . | .[9.22 µM]
COCCNC(=S)N(CCc1c(C)[nH]c2ccc(Cl)cc12)Cc1cccs1 | . | . | . | 8.91µM[quencher] | ?
O=[N+]([O-])c1ccccc1N/N=C/c1cc2ccccc2nc1Cl | . | . | 2.24µM | . | .
CC1=CCC2C(=O)N(CCc3c[nH]c4ccccc34)C(=O)C2C1 (stereo not given) | .[10 µM] | . | . | . | .
O=C1NCCCC2c3cc(O)c4ccccc4c3OC12N1CCCCC1 (stereo not given) | .[0.074 µM] | ? | 13µM | ? | ?
Brc1csc(/C=N/Nc2nc3ccccc3s2)c1 | .[10 µM] | . | ? | 7.9µM[quencher] | .
O=C(/C=C/c1ccc(-c2ccccc2[N+](=O)[O-])o1)c1ccc(F)cc1 | . | . | ? | . | .
CN(c1ccccc1)c1ccc(/C=C/[N+](=O)[O-])cc1 | .[10 µM] | . | . | . | .
Cc1ccccc1OCc1nc2ccccc2c(=O)n1/N=C/c1c[nH]c2ccccc12 | .[10 µM] | ? | . | ? | .
O=C(N=Nc1c(O)[nH]c2ccccc12)c1cc(-c2ccc(F)cc2)n[nH]1 | .[10 µM] | . | 2.2µM | . | .
O=C1NCCN1c1ncc([N+](=O)[O-])s1 | 0.089µM | / | / | / | .
CC(C)C(=O)NC(c1ccco1)c1ccc2cccnc2c1O (stereo not given) | . | . | . | . | 4µM
Cc1ccc(C(=O)NNc2c3ccccc3nc3ccccc23)cc1 | .[10 µM] | ? | 3.2µM | 11µM[quencher] | .[9.22 µM]
N=c1ccn2c(n1)O[C@@H]1[C@@H](O)[C@H](CO)O[C@H]12 | .[1.9 µM] | / | / | / | /
O=C1OC2(CCCCC2)OC(=O)C1=CNc1ccc2c(c1)OCO2 | .[0.074 µM] | . | . | . | .
Cc1cc(C)c(C#N)c(SCc2ccccc2)n1 | .[10 µM] | . | . | . | .
COc1ccc(N2CCN(c3ccc(C(N)=O)cc3[N+](=O)[O-])CC2)cc1 | . | . | 4.47µM | ? | .
Cc1cc(C)c(NC(=S)NCCCSC2CCCCC2)c(C)c1 | . | . | . | . | 11µM
Cn1c(=O)c(C#N)c(-c2ccc(F)cc2)c2cc(C(=O)c3cc(Cl)cc(Cl)c3O)cnc21 | .[10 µM] | . | 14µM | . | .[9.22 µM]
CCCNC(=O)c1cc(-c2ccco2)on1 | 1.6µM | . | . | . | .
FC(F)(F)c1nnc2c(Sc3ccccn3)nc3ccccc3n12 | 11µM | ? | ? | . | /
CCNC(=S)N(CCc1c(C)[nH]c2ccc(C)cc12)Cc1cccs1 | . | ? | ? | 14.1µM[quencher] | ?
Cc1ccccc1N=Cc1cccc(O)c1O | / | ? | 7.94µM | ? | .
Cc1cc(O)ccc1Nc1nc2ccccc2nc1Nc1ccc(O)cc1C | . | ? | 14µM | 13µM[quencher] | .
SMILES | HTT cytoprotect | Tau FP inhib | Tau ThT inhib | Tau fluor cs | HttQ103 aggreg
COc1ccc(/C=C/C(=O)Nc2ccc3nc4n(c(=O)c3c2)CCCC4)cc1OC | . | . | ? | . | .
CCOc1ccccc1C(=O)Nc1cc2c(cc1N1CCOCC1)n(C)c(=O)n2C | / | . | . | . | /
O=C1c2cccc3c(Nc4ccccc4Cl)c([N+](=O)[O-])cc(c23)C(=O)N1CCO | . | . | 11µM | ? | 10µM
CCCC(=O)NC(c1cccs1)c1cc(Cl)c2cccnc2c1O (stereo not given) | .[10 µM] | . | . | . | .[9.22 µM]
COCCn1c(=O)c(-c2ccc(OC)cc2)nc2cnc(N3CCN(C)CC3)nc21 | . | / | / | / | /
CCN(CC)C(=O)Cn1c(=O)nc(-c2ccccc2F)c2cc(Cl)ccc21 | / | . | . | . | /
